Data reported in PubChem BioAssay (NCATS).
Values joined by “and” are separate entries in the source; they are usually repeats but may differ in a detail not shown here. Identical values can stand only once. Records with an inconclusive call do not appear. Entries that show only a call come without a potency. Active and inactive are the calls of the source. Calls come from the whole dose curve; as a rule, active = well fitted inhibition curve with a large enough effect; inconclusive = small, poorly fitted or top-dose-only effect; inactive = no such curve, though single readings can be large or run the other way.

These molecules were tested against Muscarinic acetylcholine receptor M1 (Rattus norvegicus) (UniProt P08482) (assay: qHTS Assay for Antagonists of Acetylcholine Muscarinic M1 Receptor: Measurement of IP-One Response (AID 944; note: nearly all actives have a fitted effect of over 75% in size)). Conditions: CHO-M1 cells, IP-One HTRF, antagonist mode; series mostly up to 46.1 µM.
Sequence of Muscarinic acetylcholine receptor M1 (Rattus norvegicus) (P08482 whole entry, looked up): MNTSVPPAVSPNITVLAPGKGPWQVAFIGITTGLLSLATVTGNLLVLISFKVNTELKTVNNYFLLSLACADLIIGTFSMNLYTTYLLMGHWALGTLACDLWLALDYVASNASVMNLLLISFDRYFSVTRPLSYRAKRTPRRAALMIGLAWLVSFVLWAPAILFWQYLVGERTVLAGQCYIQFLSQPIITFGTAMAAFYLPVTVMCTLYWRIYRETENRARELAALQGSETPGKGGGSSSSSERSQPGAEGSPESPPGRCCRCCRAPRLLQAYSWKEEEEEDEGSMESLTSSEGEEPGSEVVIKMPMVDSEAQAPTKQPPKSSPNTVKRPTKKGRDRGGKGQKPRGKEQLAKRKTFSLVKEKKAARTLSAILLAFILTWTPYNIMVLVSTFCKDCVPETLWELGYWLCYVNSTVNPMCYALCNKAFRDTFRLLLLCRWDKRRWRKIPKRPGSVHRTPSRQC
How it was run: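 CHO cells expressing rat M1 receptor, recovered overnight, were pre-incubated 10 min with compound, then stimulated 30 min with carbachol at EC80 (200 nM) in LiCl-containing buffer, pH 7.4. IP1 accumulation was read by HTRF (620/665 nm).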
Potency is the fitted concentration of half-maximal effect.

Row | Compound | Potency
1 | c1ccc(CCCN2CCN(CCOC(c3ccccc3)c3ccccc3)CC2)cc1 | 8.91 µM (active)
2 | Cn1cnc(CCN)c1 | inactive
3 | C[C@@H]1O[C@H](C[N+](C)(C)C)C[C@H]1O | inactive
4 | O=C(O)CC[N+](=O)[O-] | inactive
5 | CCCN1CCO[C@@H]2c3cc(O)ccc3OC[C@H]21 | inactive
6 | CCCN(CCC)[C@@H]1CCc2ccc(O)cc2C1 | 5.01 µM (active) and 3.98 µM (active)
7 | NCCc1c[nH]c2ccccc12 | inactive
8 | CC1=NN=C(c2ccc(N)cc2)c2cc3c(cc2C1)OCO3 | inactive
9 | C#CCOC(=O)C1=CCCN(C)C1 | inactive
10 | O=C1CCCN1CC#CCN1CCCC1 | inactive
11 | O=C(O)Cc1cnc[nH]1 | inactive
12 | NCc1cc(=O)[nH]o1 | inactive
13 | CCCN1CCC[C@H](c2cccc(O)c2)C1 | inactive
14 | CN[C@@H]1C[C@@H](c2ccc(Cl)c(Cl)c2)c2ccccc21 | inactive
15 | CNCCc1ccc(O)c(O)c1 | inactive
16 | COc1ccc2c(c[n+](C)c3c4cc5c(cc4ccc23)OCO5)c1OC | 35.5 µM (active)
17 | Clc1cnc(Oc2ccc(Oc3ncc(Cl)cc3Cl)cc2)c(Cl)c1 | inactive
18 | CC(=O)NCCc1c[nH]c2ccccc12 | inactive
19 | Cc1nccc2c1[nH]c1ccccc12 | inactive
20 | NC(=NCCC[C@H](N)C(=O)O)N[N+](=O)[O-] | inactive
21 | CNCCc1c[nH]c2ccc(O)cc12 | inactive
22 | CCCCc1ccc(C(=O)O)nc1 | inactive
23 | c1ccc2sc(C3(N4CCCCC4)CCCCC3)cc2c1 | inactive
